# The supplement of paper PMC10849652
# About 7,900 targets were measured; listed, in parts, are those with a hit and a random draw of the rest. About 0.6% of all pairs of compound and target were hits. A number with no mark means an inactive call.
# Key:
# Assay in all cases: log2 fold change, soluble protein after heating vs DMSO (PISA); higher = thermal stabilisation; K562 cells, 10 uM, 30 min; active = over 0.2 and 3.5 SD of the protein, either way, in both replicates (recomputed)
# [1] = compound: CS(=O)(=O)c1ccc(-c2cnc(N)c(C(=O)Nc3ccccc3)n2)cc1
# Procedure, shortened: (§1)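 K562 cells at 2×10^6 cells/mL were treated with 10 μM compound for 30 min. Aliquots were heated for 3 min across 48°C-58°C, pooled, and extracted in PBS with 0.5% NP-40 at 4°C; soluble protein was the supernatant after 21,000xg for 90 min. Soluble protein was quantified by TMTpro 16plex LC-MS/MS with channel sums equalised, and reported as log2 fold change in thermal stability against DMSO controls, with values from duplicates.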
# [2] = compound: C[C@@H]1COCCN1C2=NC(=NC(=C2)C3(CC3)S(=O)(=O)C)C4=C5C=CNC5=CC=C4
# Procedure, shortened: as §1
# ispinesib = compound: Cc1ccc(C(=O)N(CCCN)[C@@H](c2nc3cc(Cl)ccc3c(=O)n2Cc2ccccc2)C(C)C)cc1 [ispinesib]
# Procedure, shortened: as §1
# bafetinib = compound: Cc1ccc(NC(=O)c2ccc(CN3CC[C@H](N(C)C)C3)c(C(F)(F)F)c2)cc1Nc1nccc(-c2cncnc2)n1 [bafetinib]
# Procedure, shortened: as §1
# [3] = compound: Cn1cc(-c2ccc3nnc(C(F)(F)c4ccc5ncccc5c4)n3n2)cn1
# Procedure, shortened: as §1
# tipifarnib = compound: Cn1cncc1[C@@](N)(c1ccc(Cl)cc1)c1ccc2c(c1)c(-c1cccc(Cl)c1)cc(=O)n2C [tipifarnib]
# Procedure, shortened: as §1
# crizotinib = compound: C[C@@H](Oc1cc(-c2cnn(C3CCNCC3)c2)cnc1N)c1c(Cl)ccc(F)c1Cl [crizotinib]
# Procedure, shortened: as §1
# gandotinib = compound: Cc1cc(Nc2cc(CN3CCOCC3)c3nc(C)c(Cc4ccc(Cl)cc4F)n3n2)n[nH]1 [gandotinib]
# Procedure, shortened: as §1
# tozasertib = compound: Cc1cc(Nc2cc(N3CCN(C)CC3)nc(Sc3ccc(NC(=O)C4CC4)cc3)n2)n[nH]1 [tozasertib]
# Procedure, shortened: as §1
# doramapimod = compound: Cc1ccc(-n2nc(C(C)(C)C)cc2NC(=O)Nc2ccc(OCCN3CCOCC3)c3ccccc23)cc1 [doramapimod]
# Procedure, shortened: as §1
# [4] = compound: Cc1cccc(CC(=O)N2CCc3c2ccc(-c2cn(C)c4ncnc(N)c24)c3F)n1
# Procedure, shortened: as §1
# nilotinib = compound: Cc1cn(-c2cc(NC(=O)c3ccc(C)c(Nc4nccc(-c5cccnc5)n4)c3)cc(C(F)(F)F)c2)cn1 [nilotinib]
# Procedure, shortened: as §1
# [5] = compound: Cc1nc(Nc2n[nH]c3c2CN(C(=O)N[C@H](CN(C)C)c2ccccc2)C3(C)C)c2sccc2n1
# Procedure, shortened: as §1
# [6] = compound: Cc1ncc(-c2ccnc(Nc3ccc(S(C)(=O)=O)cc3)n2)n1C(C)C
# Procedure, shortened: as §1
# [7] = compound: C[C@H](C1=CC=C(C=C1)C(=O)NC2=C3C=CNC3=NC=C2)N
# Procedure, shortened: as §1
# [8] = compound: Cn1cc(-c2ccc3c(c2)CCN3C(=O)Cc2cccc(C(F)(F)F)c2)c2c(N)ncnc21
# Procedure, shortened: as §1
# duvelisib = compound: C[C@H](Nc1ncnc2nc[nH]c12)c1cc2cccc(Cl)c2c(=O)n1-c1ccccc1 [duvelisib]
# Procedure, shortened: as §1
# [9] = compound: Cc1cc(SCc2sc(-c3ccc(C(F)(F)F)cc3)nc2C)ccc1OCC(=O)O
# Procedure, shortened: as §1
# dasatinib = compound: Cc1nc(Nc2ncc(C(=O)Nc3c(C)cccc3Cl)s2)cc(N2CCN(CCO)CC2)n1 [dasatinib]
# Procedure, shortened: as §1
# mubritinib = compound: FC(F)(F)c1ccc(/C=C/c2nc(COc3ccc(CCCCn4ccnn4)cc3)co2)cc1 [mubritinib]
# Procedure, shortened: as §1
# Sequence of UniProt P35611 (P35611 whole entry, looked up): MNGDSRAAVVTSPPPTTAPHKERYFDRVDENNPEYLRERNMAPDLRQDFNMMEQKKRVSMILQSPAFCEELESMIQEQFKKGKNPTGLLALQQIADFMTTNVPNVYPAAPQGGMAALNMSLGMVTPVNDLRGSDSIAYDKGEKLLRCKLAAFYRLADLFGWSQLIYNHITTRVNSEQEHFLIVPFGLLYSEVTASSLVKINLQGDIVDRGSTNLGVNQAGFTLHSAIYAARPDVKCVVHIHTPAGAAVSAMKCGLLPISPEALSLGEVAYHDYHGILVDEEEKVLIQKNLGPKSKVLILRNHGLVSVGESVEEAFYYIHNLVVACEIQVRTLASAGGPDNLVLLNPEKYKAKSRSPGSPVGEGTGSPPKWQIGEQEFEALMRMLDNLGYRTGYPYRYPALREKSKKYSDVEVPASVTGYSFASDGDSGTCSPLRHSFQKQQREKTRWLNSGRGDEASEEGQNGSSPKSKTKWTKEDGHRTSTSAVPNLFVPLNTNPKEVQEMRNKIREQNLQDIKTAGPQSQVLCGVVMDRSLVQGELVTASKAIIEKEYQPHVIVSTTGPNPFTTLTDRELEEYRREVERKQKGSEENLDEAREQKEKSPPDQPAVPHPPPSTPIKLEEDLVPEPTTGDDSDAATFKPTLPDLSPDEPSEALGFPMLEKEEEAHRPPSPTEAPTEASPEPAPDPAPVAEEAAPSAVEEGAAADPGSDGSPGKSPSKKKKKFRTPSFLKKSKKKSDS
# Sequence of UniProt P98171 (P98171 whole entry, looked up): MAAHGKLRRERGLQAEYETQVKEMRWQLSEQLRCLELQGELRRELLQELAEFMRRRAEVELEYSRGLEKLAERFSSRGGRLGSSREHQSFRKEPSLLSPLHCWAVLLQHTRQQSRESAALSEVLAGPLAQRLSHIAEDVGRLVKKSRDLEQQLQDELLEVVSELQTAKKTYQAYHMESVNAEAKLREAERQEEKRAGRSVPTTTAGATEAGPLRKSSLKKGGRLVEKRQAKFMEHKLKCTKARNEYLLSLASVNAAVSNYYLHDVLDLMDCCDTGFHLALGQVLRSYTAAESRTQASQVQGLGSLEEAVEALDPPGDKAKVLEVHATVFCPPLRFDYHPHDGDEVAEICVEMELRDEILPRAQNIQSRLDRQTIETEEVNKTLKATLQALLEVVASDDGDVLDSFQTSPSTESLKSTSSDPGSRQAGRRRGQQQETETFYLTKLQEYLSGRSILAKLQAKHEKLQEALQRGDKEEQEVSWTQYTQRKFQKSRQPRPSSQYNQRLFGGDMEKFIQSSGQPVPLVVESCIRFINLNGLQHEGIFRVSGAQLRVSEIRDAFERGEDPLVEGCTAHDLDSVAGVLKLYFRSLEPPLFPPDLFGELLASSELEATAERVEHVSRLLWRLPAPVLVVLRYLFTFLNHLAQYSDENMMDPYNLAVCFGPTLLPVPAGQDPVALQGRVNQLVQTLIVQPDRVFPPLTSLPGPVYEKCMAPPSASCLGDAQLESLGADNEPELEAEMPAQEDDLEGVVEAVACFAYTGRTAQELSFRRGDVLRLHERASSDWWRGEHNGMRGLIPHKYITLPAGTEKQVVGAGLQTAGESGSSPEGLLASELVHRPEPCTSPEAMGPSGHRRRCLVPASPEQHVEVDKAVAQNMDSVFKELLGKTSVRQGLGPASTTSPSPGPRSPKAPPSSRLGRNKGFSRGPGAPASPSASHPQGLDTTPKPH
# Sequence of UniProt P55008 (P55008 whole entry, looked up): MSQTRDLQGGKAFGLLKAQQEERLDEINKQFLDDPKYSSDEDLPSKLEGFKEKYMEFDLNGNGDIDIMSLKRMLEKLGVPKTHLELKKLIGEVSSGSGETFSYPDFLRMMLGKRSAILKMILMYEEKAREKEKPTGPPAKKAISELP
# Sequence of UniProt P49189 (P49189 whole entry, looked up): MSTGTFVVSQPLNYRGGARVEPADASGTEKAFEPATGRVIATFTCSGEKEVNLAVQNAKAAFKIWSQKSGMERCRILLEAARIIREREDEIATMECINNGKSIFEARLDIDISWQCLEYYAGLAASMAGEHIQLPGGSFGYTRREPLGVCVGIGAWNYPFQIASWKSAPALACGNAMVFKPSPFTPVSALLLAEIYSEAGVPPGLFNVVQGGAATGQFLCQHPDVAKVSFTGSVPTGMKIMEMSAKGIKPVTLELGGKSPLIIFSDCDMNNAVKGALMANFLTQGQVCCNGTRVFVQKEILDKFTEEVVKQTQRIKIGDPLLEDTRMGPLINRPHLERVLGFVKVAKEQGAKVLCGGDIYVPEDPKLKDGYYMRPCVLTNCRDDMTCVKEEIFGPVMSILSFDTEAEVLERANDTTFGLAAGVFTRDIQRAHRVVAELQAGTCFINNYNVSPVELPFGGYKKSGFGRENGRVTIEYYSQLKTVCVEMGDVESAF
# Sequence of UniProt Q9UNK9 (Q9UNK9 whole entry, looked up): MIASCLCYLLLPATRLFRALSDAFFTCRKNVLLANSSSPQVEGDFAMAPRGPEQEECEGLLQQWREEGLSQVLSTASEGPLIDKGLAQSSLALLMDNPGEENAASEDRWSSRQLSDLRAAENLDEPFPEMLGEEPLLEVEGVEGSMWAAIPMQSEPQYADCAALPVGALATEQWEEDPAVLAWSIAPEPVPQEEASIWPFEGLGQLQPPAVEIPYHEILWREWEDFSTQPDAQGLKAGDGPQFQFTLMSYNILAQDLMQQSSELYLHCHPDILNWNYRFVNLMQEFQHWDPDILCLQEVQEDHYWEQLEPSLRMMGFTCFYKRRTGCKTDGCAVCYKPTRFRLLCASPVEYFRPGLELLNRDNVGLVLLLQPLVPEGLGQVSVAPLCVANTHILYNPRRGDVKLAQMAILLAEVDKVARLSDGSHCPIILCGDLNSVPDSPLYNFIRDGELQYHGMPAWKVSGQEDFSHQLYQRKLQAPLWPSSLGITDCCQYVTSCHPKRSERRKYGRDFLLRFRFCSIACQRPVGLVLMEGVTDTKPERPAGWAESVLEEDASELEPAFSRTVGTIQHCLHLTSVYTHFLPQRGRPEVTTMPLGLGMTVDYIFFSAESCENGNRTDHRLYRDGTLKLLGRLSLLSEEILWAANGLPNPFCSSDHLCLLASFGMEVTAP
# Sequence of UniProt Q9UKU0 (Q9UKU0 whole entry, looked up): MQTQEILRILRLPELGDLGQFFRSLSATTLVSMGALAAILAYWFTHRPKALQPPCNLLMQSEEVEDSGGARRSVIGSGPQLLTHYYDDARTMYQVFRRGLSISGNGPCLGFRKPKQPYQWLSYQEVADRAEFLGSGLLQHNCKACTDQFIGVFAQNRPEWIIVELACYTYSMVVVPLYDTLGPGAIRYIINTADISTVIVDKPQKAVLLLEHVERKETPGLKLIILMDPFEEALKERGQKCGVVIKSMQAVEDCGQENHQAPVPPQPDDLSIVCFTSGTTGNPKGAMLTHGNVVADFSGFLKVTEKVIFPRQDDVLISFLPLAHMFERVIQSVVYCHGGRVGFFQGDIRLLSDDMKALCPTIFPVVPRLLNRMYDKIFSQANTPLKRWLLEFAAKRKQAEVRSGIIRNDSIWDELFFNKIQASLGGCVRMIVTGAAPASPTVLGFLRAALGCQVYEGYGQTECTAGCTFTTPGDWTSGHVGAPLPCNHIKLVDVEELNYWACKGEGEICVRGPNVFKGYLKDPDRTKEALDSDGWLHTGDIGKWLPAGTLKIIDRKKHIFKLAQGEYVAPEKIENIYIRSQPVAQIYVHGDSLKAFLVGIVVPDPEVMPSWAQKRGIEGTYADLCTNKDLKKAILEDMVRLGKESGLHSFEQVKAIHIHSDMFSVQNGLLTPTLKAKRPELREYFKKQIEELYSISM
# Sequence of UniProt P00966 (P00966 whole entry, looked up): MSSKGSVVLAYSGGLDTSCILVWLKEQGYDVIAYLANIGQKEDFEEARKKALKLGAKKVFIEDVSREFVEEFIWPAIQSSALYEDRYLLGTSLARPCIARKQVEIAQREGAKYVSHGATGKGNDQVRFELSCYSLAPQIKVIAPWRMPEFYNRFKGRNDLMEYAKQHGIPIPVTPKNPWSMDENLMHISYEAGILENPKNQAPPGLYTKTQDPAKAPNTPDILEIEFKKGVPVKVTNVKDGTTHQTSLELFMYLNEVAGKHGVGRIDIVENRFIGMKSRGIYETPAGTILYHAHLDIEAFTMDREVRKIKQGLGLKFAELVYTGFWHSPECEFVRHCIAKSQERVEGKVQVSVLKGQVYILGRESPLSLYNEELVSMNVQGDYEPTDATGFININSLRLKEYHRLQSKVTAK
# Sequence of UniProt Q96KE9 (Q96KE9 whole entry, looked up): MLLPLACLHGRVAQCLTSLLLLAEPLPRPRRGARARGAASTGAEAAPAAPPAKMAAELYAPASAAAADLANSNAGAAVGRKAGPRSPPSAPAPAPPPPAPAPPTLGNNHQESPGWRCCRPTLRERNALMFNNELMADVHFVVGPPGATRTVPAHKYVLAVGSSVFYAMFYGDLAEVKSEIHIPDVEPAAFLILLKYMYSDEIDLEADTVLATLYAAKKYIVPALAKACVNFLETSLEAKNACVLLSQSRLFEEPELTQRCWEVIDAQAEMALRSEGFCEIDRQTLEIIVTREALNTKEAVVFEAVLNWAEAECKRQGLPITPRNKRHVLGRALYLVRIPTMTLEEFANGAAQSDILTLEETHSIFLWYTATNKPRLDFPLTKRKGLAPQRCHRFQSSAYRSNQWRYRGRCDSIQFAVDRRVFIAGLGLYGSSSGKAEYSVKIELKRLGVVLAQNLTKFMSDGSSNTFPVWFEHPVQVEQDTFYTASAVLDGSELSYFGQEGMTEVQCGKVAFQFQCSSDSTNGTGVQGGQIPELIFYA
# Sequence of UniProt Q13825 (Q13825 whole entry, looked up): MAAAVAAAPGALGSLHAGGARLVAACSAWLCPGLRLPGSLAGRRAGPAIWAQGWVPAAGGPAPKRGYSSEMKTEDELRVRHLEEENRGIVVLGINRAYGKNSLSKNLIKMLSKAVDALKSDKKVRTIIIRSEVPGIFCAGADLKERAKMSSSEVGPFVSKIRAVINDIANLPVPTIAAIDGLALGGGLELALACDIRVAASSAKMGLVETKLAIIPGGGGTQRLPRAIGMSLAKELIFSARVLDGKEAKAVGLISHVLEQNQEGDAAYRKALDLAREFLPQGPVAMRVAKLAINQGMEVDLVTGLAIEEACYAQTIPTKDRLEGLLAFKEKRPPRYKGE
Target,log2 fold change [1],log2 fold change [2],log2 fold change (ispinesib),log2 fold change (bafetinib),log2 fold change [3],log2 fold change (tipifarnib),log2 fold change (crizotinib),log2 fold change (gandotinib),log2 fold change (tozasertib),log2 fold change (doramapimod),log2 fold change [4],log2 fold change (nilotinib),log2 fold change [5],log2 fold change [6],log2 fold change [7],log2 fold change [8],log2 fold change (duvelisib),log2 fold change [9],log2 fold change (dasatinib),log2 fold change (mubritinib)
AIF1 (UniProt P55008),0.008,0.11,-0.317,0.035,0.153,0.051,,,,,,,,,,,,,,
ACTR3B (UniProt Q9P1U1),,,-0.069,,-0.051,0.129,-0.005,0.024,-0.02,0.158,0.035,0.036,-0.082,-0.001,,,,,,
BAIAP2 isoform 4 (UniProt Q9UQB8),-0.112,,,,,,,,0.042,,,,,,0.29,-0.018,,,,
ALDH2 isoform 2 (UniProt P05091),0.209,0.244,-0.214,-0.029,0.244,0.015,,-0.027,-0.224,,-0.124,,,,,,,,,
ARMC8 isoform 6 (UniProt Q8IUR7),,,,-0.012,,,,,,,,-0.034,-0.079,-0.052,,,,,,
BTBD6 (UniProt Q96KE9),0.117,0.033,0.209,-0.007,-0.003,-0.121,,0.64,-0.105,,0.011,0.277,-0.044,-0.098,-0.308,0.239,0.125,-0.061,0.008,0.153
ASS1 (UniProt P00966),0.033,0.017,-0.205,-0.113,0.06,0.005,,-0.014,-0.085,,-0.001,-0.017,0.021,-0.017,-0.079,0.093,0.039,-0.062,0.013,0.009
ARHGAP4 isoform 2 (UniProt P98171),0.023,,-0.111,0.709 (active),-0.046,0.161,,,0.105,,,-0.137,0.436,-0.174,0.212,-0.06,-0.202,0.131,-0.097,-0.164
ALG14 (UniProt Q96F25),,-0.117,-0.018,-0.092,0.126,-0.214,-0.034,-0.798 (active),-0.134,-0.038,0.461 (active),0.061,0.026,-0.033,-0.042,0.014,0.01,-0.002,0.003,0.003
BRMS1 (UniProt Q9HCU9),,-0.034,,,,,,-0.174,-0.094,,0.029,,,,,,0.049,-0.046,0.035,0.179
ATXN3 isoform 1 (UniProt P54252),,,-0.043,0.03,0.033,0.026,-0.028,-0.028,-0.163,0.087,0.021,-0.038,-0.11,-0.021,0.076,0.001,,,,0.018
BSCL2 isoform 4 (UniProt Q96G97),,0.05,,-0.225,,0.109,,-0.086,0.008,,-0.041,0.101,0.026,0.116,-0.007,0.002,0.129,0.111,-0.14,0.133
BAP18 isoform 3 (UniProt Q8IXM2),,,,,,,,0.147,0.012,,-0.182,,,,,,,,,0.117
ADD1 isoform 4 (UniProt P35611),,-0.213,,-0.034,,,0.152,-0.153,,-0.075,0.033,,,,0.186,0.114,,,,
ATXN7L3 isoform 2 (UniProt Q14CW9),0.001,,-0.007,-0.123,0.03,,-0.043,,,0.169,,0.024,0.043,-0.054,,,,,,0.086
AUH (UniProt Q13825),,,-0.069,-0.102,0.007,-0.011,-0.301,-0.127,-0.098,0.071,0.024,,,,-0.105,-0.072,-0.036,0.135,0.145,0.048
ANGEL1 (UniProt Q9UNK9),,,0.27,0.015,-0.063,,-0.058,,-0.077,-0.028,,,,,,,,,,
ALDH9A1 (UniProt P49189),0.084,0.061,-0.243,0.023,0.044,0.099,,0.356 (active),-0.052,,0.071,-0.08,-0.046,0.019,-0.116,0.047,0.002,0.045,-0.105,-0.015
ACSL6 isoform 1 (UniProt Q9UKU0),-0.055,0.164,-0.198,0.147,0.014,,,-0.145,-0.052,,0.057,-0.066,-0.066,-0.025,,,-0.068,0.157,0.036,0.015
"BRAF, A0A2R8Y8E0",,,-0.223,,0.052,,0.262,,0.248,-0.757 (active),,-0.419,0.112,-0.236,,,,,,0.113
